{
  "source": "paper PMC4336329",
  "about": "(PLoS ONE, 2015)",
  "note": "Out of some 310,000 compounds screened, about 14,000 (4.5%) showed an effect of 50% or more. The effect is printed as a negative number. What follows is part of a selection rich in strong results, with near analogues and random picks from the rest.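 Further: peak tail current of the secondary pulse compared with the same well before compound.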",
  "data": [
    {"molecular_target": "human ether-à-go-go-related gene (hERG) potassium channel (human, UniProt Q12809)", "sequence (Q12809 whole entry, looked up)": "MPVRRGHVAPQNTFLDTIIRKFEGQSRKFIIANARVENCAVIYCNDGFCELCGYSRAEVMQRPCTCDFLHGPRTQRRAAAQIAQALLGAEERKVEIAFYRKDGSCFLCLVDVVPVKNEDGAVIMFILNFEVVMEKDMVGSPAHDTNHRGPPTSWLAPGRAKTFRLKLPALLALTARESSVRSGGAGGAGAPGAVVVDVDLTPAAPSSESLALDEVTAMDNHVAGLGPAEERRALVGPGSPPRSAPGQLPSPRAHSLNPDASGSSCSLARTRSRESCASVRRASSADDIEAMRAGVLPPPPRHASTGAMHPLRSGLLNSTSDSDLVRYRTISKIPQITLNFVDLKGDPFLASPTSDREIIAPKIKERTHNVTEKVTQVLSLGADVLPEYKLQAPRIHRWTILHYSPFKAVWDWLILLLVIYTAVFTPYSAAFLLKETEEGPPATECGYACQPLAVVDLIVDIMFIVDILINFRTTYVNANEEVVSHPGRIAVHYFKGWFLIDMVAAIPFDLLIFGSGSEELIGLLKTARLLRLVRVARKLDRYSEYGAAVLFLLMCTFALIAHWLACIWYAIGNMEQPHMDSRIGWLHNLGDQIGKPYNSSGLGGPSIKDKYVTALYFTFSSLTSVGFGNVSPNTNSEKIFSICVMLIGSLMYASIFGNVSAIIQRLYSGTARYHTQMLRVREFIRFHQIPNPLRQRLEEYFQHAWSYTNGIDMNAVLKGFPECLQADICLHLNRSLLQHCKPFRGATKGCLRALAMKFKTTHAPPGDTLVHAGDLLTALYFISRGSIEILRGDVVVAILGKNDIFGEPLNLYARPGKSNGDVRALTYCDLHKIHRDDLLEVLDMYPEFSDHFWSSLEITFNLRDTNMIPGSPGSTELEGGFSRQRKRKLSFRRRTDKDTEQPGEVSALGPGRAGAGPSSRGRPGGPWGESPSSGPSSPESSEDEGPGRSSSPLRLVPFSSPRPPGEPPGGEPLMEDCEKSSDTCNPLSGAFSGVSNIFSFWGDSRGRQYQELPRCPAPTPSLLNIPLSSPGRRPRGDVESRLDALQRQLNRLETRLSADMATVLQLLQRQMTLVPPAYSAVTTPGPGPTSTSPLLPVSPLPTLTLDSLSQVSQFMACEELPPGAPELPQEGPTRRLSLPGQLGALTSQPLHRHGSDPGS", "assay": "primary screen, population patch clamp on CHO cells stably expressing hERG; higher = less effect of the substance", "units": {"hERG current change (%, negative = inhibition) at 10uM": "%"}, "values": [
      {"smiles": "Cc1c(C(=O)Nc2nnc(C3CC3)s2)oc2c(Cl)cccc12", "hERG current change (%, negative = inhibition) at 10uM": 8.02},
      {"smiles": "CN1CC2(C(=O)c3ccccc3)CN(C)CC(C(=O)c3ccccc3)(C1)C2", "hERG current change (%, negative = inhibition) at 10uM": -53},
      {"smiles": "COc1ccccc1OCC(=O)Nc1ccccc1C(=O)N1CCCCC1", "hERG current change (%, negative = inhibition) at 10uM": 11.6},
      {"smiles": "C[C@@H]1C=C[C@](Cc2ccccc2)(C(=O)NCCc2c[nH]c3ccccc23)N1C(=O)c1ccccc1", "hERG current change (%, negative = inhibition) at 10uM": -7.94},
      {"smiles": "CC(=O)c1c(C)[n+]([O-])c2ccc3c(non3O)c12", "hERG current change (%, negative = inhibition) at 10uM": 13.6},
      {"smiles": "Cl.O=C(CN1CCN(C2CCCCC2)CC1)Nc1ccccc1N1CCCCC1", "hERG current change (%, negative = inhibition) at 10uM": -66.2},
      {"smiles": "O=C(Nc1cccc(C(=O)O)c1)/C(=C\\c1ccco1)NC(=O)c1ccccc1Cl", "hERG current change (%, negative = inhibition) at 10uM": 7.53},
      {"smiles": "O=C(CC1SC(=Nc2ccccc2F)N(CCN2CCOCC2)C1=O)Nc1ccc(F)cc1F", "note": "(stereo not drawn)", "hERG current change (%, negative = inhibition) at 10uM": -13.1},
      {"smiles": "Cl.c1cc(Nc2ncnc3sc4c(c23)CCC4)ccn1", "hERG current change (%, negative = inhibition) at 10uM": 19.3},
      {"smiles": "O=c1[nH]c(C2CCN(S(=O)(=O)c3ccc(S(=O)(=O)NC4CC4)cc3)CC2)nc2c1nnn2Cc1ccc(F)cc1", "hERG current change (%, negative = inhibition) at 10uM": 3.81},
      {"smiles": "CCCCC(=O)OCC(=O)Nc1ccc(OC(F)F)cc1", "hERG current change (%, negative = inhibition) at 10uM": -21.2},
      {"smiles": "CCc1ccc(-c2cc3c(=O)n(CC(=O)NCCCN4CCN(CC)CC4)nc(C)n3n2)cc1", "hERG current change (%, negative = inhibition) at 10uM": -30},
      {"smiles": "Cc1oc(-c2cccc(Cl)c2)nc1CN1CCC(C(=O)NCc2ccco2)CC1", "hERG current change (%, negative = inhibition) at 10uM": -78},
      {"smiles": "Cc1ccsc1C(=O)C1CCCN(Cc2ccc(O)cc2)C1", "note": "(stereo not drawn)", "hERG current change (%, negative = inhibition) at 10uM": -22.9},
      {"smiles": "CCOc1ccccc1C(=O)Nc1cc(OC)ccc1OC", "hERG current change (%, negative = inhibition) at 10uM": -3.8},
      {"smiles": "Cc1c(C(=O)N(CC(C)C)c2c(N)n(Cc3ccccc3)c(=O)[nH]c2=O)sc2nc3n(c(=O)c12)CCC3", "hERG current change (%, negative = inhibition) at 10uM": 7.27},
      {"smiles": "COc1ccc(C)cc1S(=O)(=O)N(CC(=O)N1CCOCC1)c1cc(C)cc(C)c1", "hERG current change (%, negative = inhibition) at 10uM": -77.4},
      {"smiles": "CSc1nc2c(c(=O)[nH]1)C(c1ccncc1)C(C(=O)OC(C)C)=C(C)N2", "note": "(stereo not drawn)", "hERG current change (%, negative = inhibition) at 10uM": -0.441},
      {"smiles": "N#Cc1ccc(NC(=S)NC(=O)CCc2ccc(S(=O)(=O)N3CCOCC3)cc2)cc1", "hERG current change (%, negative = inhibition) at 10uM": 0.205},
      {"smiles": "CC(C)(O)C#Cc1ccc(CN2CCN(Cc3ccccc3)C(CCO)C2)cc1", "note": "(stereo not drawn)", "hERG current change (%, negative = inhibition) at 10uM": 12},
      {"smiles": "COc1ccc(-c2csc(CCn3nc(C)cc3C)n2)cc1", "hERG current change (%, negative = inhibition) at 10uM": 4.1},
      {"smiles": "COc1ccc(CN(C)C(=O)COC(=O)c2c(-c3ccccc3Cl)noc2C)cc1", "hERG current change (%, negative = inhibition) at 10uM": -15.1},
      {"smiles": "CCN(CC)c1ccc(Nc2nc(N3CCOCC3)c3ccccc3n2)cc1", "hERG current change (%, negative = inhibition) at 10uM": -71.8},
      {"smiles": "NC(=O)c1ccccc1NC(=O)c1cc(S(=O)(=O)N2CCCCC2)ccc1N1CCOCC1", "hERG current change (%, negative = inhibition) at 10uM": -73.9},
      {"smiles": "CC(=O)c1ccc(OCC(O)CN2CCN(CC(O)COc3ccc(C(C)=O)cc3)CC2)cc1", "note": "(stereo not drawn)", "hERG current change (%, negative = inhibition) at 10uM": -39.4},
      {"smiles": "CCC(=O)N1CCN(c2nc3ccc(Br)cc3s2)CC1", "hERG current change (%, negative = inhibition) at 10uM": -44.2},
      {"smiles": "Cc1c(C(=O)NCCSCc2ccco2)cccc1[N+](=O)[O-]", "hERG current change (%, negative = inhibition) at 10uM": -5.94},
      {"smiles": "COc1ccc(CCNCc2cccc(C(F)(F)F)c2)cc1OC.O=C(O)C(=O)O", "hERG current change (%, negative = inhibition) at 10uM": 0.584},
      {"smiles": "CCn1nnnc1NCc1ccc(Cl)cc1", "hERG current change (%, negative = inhibition) at 10uM": 9.44},
      {"smiles": "CCC(Oc1cc(Cl)ccc1Cl)C(=O)N1CCC2(CC1)OCCO2", "note": "(stereo not drawn)", "hERG current change (%, negative = inhibition) at 10uM": 4.7},
      {"smiles": "CCN(Cc1nc(-c2ccc(OC)c(OC)c2)no1)C(=O)c1ccc2c(c1)OCO2", "hERG current change (%, negative = inhibition) at 10uM": 5.32},
      {"smiles": "CCOc1ccccc1N1CCN(CC(=O)Nc2ccccc2C(=O)NC2CC2)CC1", "hERG current change (%, negative = inhibition) at 10uM": -70.2},
      {"smiles": "COc1ccc(OCCn2c(=O)sc3ccccc32)cc1", "hERG current change (%, negative = inhibition) at 10uM": -8.81},
      {"smiles": "O=c1cc(N2CCCCC2)c(-c2ccccc2)nn1Cc1ccc(Cl)cc1", "hERG current change (%, negative = inhibition) at 10uM": -1.99},
      {"smiles": "Cc1c(NC(=S)N/N=C/C=C/c2ccccc2)c(=O)n(-c2ccccc2)n1C", "hERG current change (%, negative = inhibition) at 10uM": 11.2},
      {"smiles": "CCOc1cc(N2CCOCC2)c(OCC)cc1NC(=O)COC(=O)c1cc(C)cc(C)c1", "hERG current change (%, negative = inhibition) at 10uM": -3.29},
      {"smiles": "COc1ccc(NC(=O)CC(C)CC(=O)NCc2ccc(F)cc2)c(OC)c1", "note": "(stereo not drawn)", "hERG current change (%, negative = inhibition) at 10uM": -4.08},
      {"smiles": "CCOC(=O)N1CCN(C(=O)CN(c2cccc(C)c2)S(=O)(=O)c2ccc(C)cc2)CC1", "hERG current change (%, negative = inhibition) at 10uM": -39.7},
      {"smiles": "COc1ccc(N2CCN(C(=O)COC(=O)c3ccc(-n4nc(C)cc4C)cc3)CC2)cc1", "hERG current change (%, negative = inhibition) at 10uM": -1.95},
      {"smiles": "CCN(CC)S(=O)(=O)c1ccc(OC)c(NC(=O)c2cccc(C)c2[N+](=O)[O-])c1", "hERG current change (%, negative = inhibition) at 10uM": -14.5},
      {"smiles": "O=C(OCC(=O)N1CCCc2ccccc21)c1ccc(Cl)nc1", "hERG current change (%, negative = inhibition) at 10uM": -3.94},
      {"smiles": "COc1cccc(C(=O)NCC(=O)OCC(=O)c2ccccc2)c1", "hERG current change (%, negative = inhibition) at 10uM": 2.59},
      {"smiles": "CCc1noc(C)c1C(=O)Nc1cccc(S(=O)(=O)N(C)c2ccccc2)c1", "hERG current change (%, negative = inhibition) at 10uM": -22.1},
      {"smiles": "O=C(NNc1nc(-c2ccccc2)cs1)c1cccs1", "hERG current change (%, negative = inhibition) at 10uM": 10.7},
      {"smiles": "O=C(O)C(=O)O.c1ccc(CN2CCC(N3CCC(N4CCCCCC4)CC3)CC2)cc1", "hERG current change (%, negative = inhibition) at 10uM": 16.5}
    ]}
  ]
}
